Values joined by “and” are separate entries in the source; they are usually repeats but may differ in a detail not shown here. Identical values can stand only once. About 83,000 compounds went through this panel and 20% of them were active in at least one assay; those are over-represented in the sample as a whole.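 Each cell line was grown in a 96-well plate and treated with one concentration of compound for 48 hours. Values below 10 were considered active.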 Active and inactive are the calls of the source.

This passage reports growth results from PubChem BioAssay (NCI).

One test concerns NCI-H322M lung. Put plainly: NCI-60 one-dose screen, 48 h (100 = growth as untreated, 0 = no growth, -100 = all killed). The settings on record: 10 µM unless noted.
In the case of `CCC(CCCN(CC)CCc1ccccc1)OC(=O)c1cc(OC)c(OC)c(OC)c1` (centres undefined), the growth was 72.2% (inactive).

With `CCC(CC)COC(=O)c1ccc(O)c(O)c1`, the growth is 85.3% (inactive).

Regarding `COC(=O)Nc1nc2ccc(C(=O)c3ccccc3)cc2[nH]1`, the growth is 56.9% (inactive) and 66.1% (inactive) and 44.1% (inactive).

With `CC(=O)ON=C1C=CC(=C(C#N)c2ccccc2)C=C1`, the growth is 94.8% (inactive).

In the case of `NC(=O)/C=C/C(=O)c1c(Cl)cccc1Cl`, the growth was 19.1% (inactive).

As to `CCCCCCCCCCCCCCCC[N+](C)(CCO)Cc1cnc[nH]1` (centres undefined), the growth was 20.3% (inactive).

`Oc1c(Br)cc(Cl)cc1C(c1cc(Cl)cc(Br)c1O)C(Cl)(Cl)Cl`: the growth is 15.2% (inactive).

`CC1OC2CC(=O)OC2C2=C1C(=O)c1c(O)cccc1C2=O` (centres undefined): the growth is -29.1% (active).

On to `CC(C)(C)c1ccc(O)c(C2CCCCC2)c1`, for which the growth is 105% (inactive).

For `Oc1c(Cl)cc(Cl)c2cccnc12`, the growth is 63.2% (inactive) and 72.1% (inactive).

Turning to `CCN(CC)CC(C)(C)C(=O)/C=C/c1ccc(Cl)c(Cl)c1`, the growth was 22.7% (inactive).

For `CN(C)CCOc1ccc2c(c1)C(=O)/C(=C\c1ncc([N+](=O)[O-])n1C)C2`, the growth is 6.13% (active).

As for `C/C=C1\SC(=S)NC1=O`, the growth was 108% (inactive).

As for `CCOC(=O)/C(=C\c1ccc(-c2ccccc2)cc1)C(C)=O`, the growth was 97.3% (inactive).

Take `N#CSCc1ccc(CSC#N)c(Cl)c1`: the growth is 106% (inactive).

Consider `CNC(=O)N/N=C/c1ccc([N+](=O)[O-])o1`, for which the growth was 88.7% (inactive).

Regarding `Cc1cc2nc(CS)[nH]c2cc1C`, the growth is 76.4% (inactive).

As for `N#CC1C(=O)SC2c3ccccc3C(=O)c3ccccc3C12` (centres undefined), the growth is 98.8% (inactive).

Turning to `Nc1nc(N)c2c(ccc3c2ccn3Cc2cccc([N+](=O)[O-])c2)n1`, the growth was -91.1% (active).

With `Cn1c2c(c3ccccc31)CCN1C[C@@H]3CCCC[C@H]3C[C@@H]21`, the growth was 6.3% (active).

Take `Oc1c(Br)c(Br)c(O)c(Br)c1Br`: the growth is 105% (inactive).

Take `O=C(Nc1ccccc1)Oc1c(Cl)c(Cl)c(Cl)c(Cl)c1Cl`: the growth was 94.1% (inactive) and 106% (inactive).

In the case of `Nc1ncnc2c1ncn2C1OC(CO)C(O)C1O` (centres undefined), the growth is 114% (inactive) and 60.9% (inactive) and 111% (inactive).

Regarding `Nc1nc(N)c2nc(CNc3ccc(C(=O)NC(CCC(=O)O)C(=O)O)cc3)cnc2n1` (centres undefined), the growth is 51.2% (inactive) and 50.8% (inactive).

Turning to `O=C(CC1(O)C(=O)Nc2c(Cl)ccc(Cl)c21)c1ccc(Cl)cc1Cl` (centres undefined), the growth is 108% (inactive).

As for `O=C(/C=C\c1ccccc1)N1c2ccccc2CC1c1c[nH]c2ccccc12` (centres undefined), the growth was 76.9% (inactive).

Consider `CC1=CC(O)C2CC1C2(C)C` (centres undefined), for which the growth is 101% (inactive) and 97.1% (inactive).

For the compound `CCN1/C(=C\c2cc[n+](CC)c3ccccc23)C=Cc2ccccc21`, the growth was 25.4% (inactive).

Turning to `CC(C)c1ccc2nc3ccc(C(=O)NCCN4CCN(c5ccccc5)CC4)cn3c(=O)c2c1`, the growth was 86.8% (inactive).

Turning to `O=C(O)C1C2CC3C(OC(=O)C31)C2Br` (centres undefined), the growth is 101% (inactive) and 106% (inactive).

Turning to `NC(=S)N/N=C/c1ccc(Cl)s1`, the growth was 101% (inactive).

With `CCN(CC)CCOc1ccc(-c2nc3cc(Cl)ccc3s2)cc1`, the growth was 28.3% (inactive).

The test system of the next test is HOP-62 NSCLC. Described as above. The settings on record: 10 µM unless noted.
In the case of `CCC(CCCN(CC)CCc1ccccc1)OC(=O)c1cc(OC)c(OC)c(OC)c1` (centres undefined), the growth is 68.7% (inactive).

For `CCC(CC)COC(=O)c1ccc(O)c(O)c1`, the growth is 50.3% (inactive).

Consider `COC(=O)Nc1nc2ccc(C(=O)c3ccccc3)cc2[nH]1`, for which the growth is 30.4% (inactive) and 21.9% (inactive) and 49.2% (inactive).

Consider `CC(=O)ON=C1C=CC(=C(C#N)c2ccccc2)C=C1`, for which the growth was 55.1% (inactive).

Take `NC(=O)/C=C/C(=O)c1c(Cl)cccc1Cl`: the growth was -4.87% (active).

For `CCCCCCCCCCCCCCCC[N+](C)(CCO)Cc1cnc[nH]1` (centres undefined), the growth was -64.2% (active).

As to `Oc1c(Br)cc(Cl)cc1C(c1cc(Cl)cc(Br)c1O)C(Cl)(Cl)Cl`, the growth was 59.2% (inactive).

`CC1OC2CC(=O)OC2C2=C1C(=O)c1c(O)cccc1C2=O` (centres undefined): the growth was -88.2% (active).

Take `CC(C)(C)c1ccc(O)c(C2CCCCC2)c1`: the growth was 107% (inactive).

As to `Oc1c(Cl)cc(Cl)c2cccnc12`, the growth is 49.7% (inactive) and 71.2% (inactive).

Consider `CCN(CC)CC(C)(C)C(=O)/C=C/c1ccc(Cl)c(Cl)c1`, for which the growth was 46.1% (inactive).

Consider `CN(C)CCOc1ccc2c(c1)C(=O)/C(=C\c1ncc([N+](=O)[O-])n1C)C2`, for which the growth was -17.8% (active).

Turning to `C/C=C1\SC(=S)NC1=O`, the growth is 100% (inactive).

Turning to `CCOC(=O)/C(=C\c1ccc(-c2ccccc2)cc1)C(C)=O`, the growth is 110% (inactive).

As for `N#CSCc1ccc(CSC#N)c(Cl)c1`, the growth was 129% (inactive).

In the case of `CNC(=O)N/N=C/c1ccc([N+](=O)[O-])o1`, the growth was 102% (inactive).

As to `Cc1cc2nc(CS)[nH]c2cc1C`, the growth was 92.7% (inactive).

In the case of `N#CC1C(=O)SC2c3ccccc3C(=O)c3ccccc3C12` (centres undefined), the growth is 96.1% (inactive).

On to `Nc1nc(N)c2c(ccc3c2ccn3Cc2cccc([N+](=O)[O-])c2)n1`, for which the growth was -83.7% (active).

Consider `Cn1c2c(c3ccccc31)CCN1C[C@@H]3CCCC[C@H]3C[C@@H]21`, for which the growth was 40.7% (inactive).

On to `Oc1c(Br)c(Br)c(O)c(Br)c1Br`, for which the growth is 146% (inactive).

As for `O=C(Nc1ccccc1)Oc1c(Cl)c(Cl)c(Cl)c(Cl)c1Cl`, the growth is 101% (inactive) and 78.8% (inactive).

Take `Nc1ncnc2c1ncn2C1OC(CO)C(O)C1O` (centres undefined): the growth is 120% (inactive) and 93.4% (inactive) and 95% (inactive).

Consider `Nc1nc(N)c2nc(CNc3ccc(C(=O)NC(CCC(=O)O)C(=O)O)cc3)cnc2n1` (centres undefined), for which the growth is 39.1% (inactive) and 11.7% (inactive).

For the compound `O=C(CC1(O)C(=O)Nc2c(Cl)ccc(Cl)c21)c1ccc(Cl)cc1Cl` (centres undefined), the growth was 70.2% (inactive).

With `O=C(/C=C\c1ccccc1)N1c2ccccc2CC1c1c[nH]c2ccccc12` (centres undefined), the growth was 57.1% (inactive).

`CC1=CC(O)C2CC1C2(C)C` (centres undefined): the growth is 93.4% (inactive) and 102% (inactive).

On to `CCN1/C(=C\c2cc[n+](CC)c3ccccc23)C=Cc2ccccc21`, for which the growth was 18.7% (inactive).

Take `CC(C)c1ccc2nc3ccc(C(=O)NCCN4CCN(c5ccccc5)CC4)cn3c(=O)c2c1`: the growth was 90.9% (inactive).

Take `O=C(O)C1C2CC3C(OC(=O)C31)C2Br` (centres undefined): the growth is 92.8% (inactive) and 99.4% (inactive).

On to `NC(=S)N/N=C/c1ccc(Cl)s1`, for which the growth was 109% (inactive).

For the compound `CCN(CC)CCOc1ccc(-c2nc3cc(Cl)ccc3s2)cc1`, the growth is -66.6% (active).
